Hits are enriched below; roughly 5.8% of the tested compounds scored in any of these assays.
MCF10A rereplic: A quantitative high throughput screen for small molecules that induce DNA re-replication in MCF 10a normal breast cells | MCF 10A DNA re-replication, Hoechst nuclear intensity, 48 h | Potency, µM (highest dose often 46.1 µM), without a hit: top-dose activity, positive = re-replication, hits mostly activators | 350,000 tested, 2.9% active | AID 624296, 2012; also: % of control where 0% means no effect; nearly all actives have a fitted effect of over 50% in size
PINK1 modulator: A Quantitative High throughput Screen to Identify Chemical Modulators of PINK1 Expression. PINK1 immunofluorescence, high-content cytometry, 24 h. Potency, µM (highest dose often 76.6 µM), without a hit: at the highest dose activation (PINK1 increase), actives largely listed as activators. 410,000 tested, 0.2% active; active = well fitted activation curve with a large enough effect; inconclusive = small, poorly fitted or top-dose-only effect; cell line not stated here; also: % of control where 0% means no effect; nearly all actives have a fitted effect of over 65% in size
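Stable cell line treated 24 h with compounds at 5 concentrations (CCCP controls), then fixed and immunostained for PINK1 plus nuclear and cell stains; PINK1 immunofluorescence quantified by laser-scanning microplate cytometry.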
SW480 rereplic: A quantitative high throughput screen for small molecules that induce DNA re-replication in SW480 colon adenocarcinoma cells | Potency, µM (top dose mostly 46.1 µM), inactives show top-dose re-replication activation, hits mostly activators | 340,000 tested, 1.8% active | SW480 DNA re-replication, Hoechst DNA content imaging, 48 h; also: % of control where 0% means no effect; nearly all actives have a fitted effect of over 55% in size
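Image-based read-out: total Hoechst fluorescence of nuclei (405 nm excitation, 500-530 nm emission), with hits raising the fraction of high-intensity nuclei. SW480 colon cells incubated 48 hr with compounds at 37 C.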
KB-V1 cytotox: qHTS assay for MDR1-selective chemotherapeutics: Primary screen using the drug-selected MDR subline cells KB-V1 | KB-V1 MDR cells viability, CellTiter-Glo, 72 h | AID 1347076, 2019 | 400,000 tested, 3.4% active | Potency, µM (series often up to 46.1 µM), most hits filed as cytotoxic; also: % is scaled to controls: 0 for no effect and ±100 for the full control effect; nearly all actives have a fitted effect of over 60% in size
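In this primary screen, KB-V1 cells overexpressing P-gp are incubated with library compounds (lowest to highest concentration) for 72 h at 37 degrees C before a luminescent ATP viability read.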
ALOX12 inh: Primary qHTS assay for inhibitors of human arachidonate 12S-lipoxygenase (ALOX12): Round 2; Polyunsaturated fatty acid lipoxygenase ALOX12 (Homo sapiens), P18054; purified 12hLO, xylenol orange hydroperoxide absorbance; Potency, µM (series often up to 108 µM), for the others: top-dose activity change, negative = inhibition, actives largely listed as inhibitors; 580,000 tested, 1.1% active; also: % is scaled to controls: 0 for no effect and ±100 for the full control effect
Target sequence (P18054 whole entry, looked up): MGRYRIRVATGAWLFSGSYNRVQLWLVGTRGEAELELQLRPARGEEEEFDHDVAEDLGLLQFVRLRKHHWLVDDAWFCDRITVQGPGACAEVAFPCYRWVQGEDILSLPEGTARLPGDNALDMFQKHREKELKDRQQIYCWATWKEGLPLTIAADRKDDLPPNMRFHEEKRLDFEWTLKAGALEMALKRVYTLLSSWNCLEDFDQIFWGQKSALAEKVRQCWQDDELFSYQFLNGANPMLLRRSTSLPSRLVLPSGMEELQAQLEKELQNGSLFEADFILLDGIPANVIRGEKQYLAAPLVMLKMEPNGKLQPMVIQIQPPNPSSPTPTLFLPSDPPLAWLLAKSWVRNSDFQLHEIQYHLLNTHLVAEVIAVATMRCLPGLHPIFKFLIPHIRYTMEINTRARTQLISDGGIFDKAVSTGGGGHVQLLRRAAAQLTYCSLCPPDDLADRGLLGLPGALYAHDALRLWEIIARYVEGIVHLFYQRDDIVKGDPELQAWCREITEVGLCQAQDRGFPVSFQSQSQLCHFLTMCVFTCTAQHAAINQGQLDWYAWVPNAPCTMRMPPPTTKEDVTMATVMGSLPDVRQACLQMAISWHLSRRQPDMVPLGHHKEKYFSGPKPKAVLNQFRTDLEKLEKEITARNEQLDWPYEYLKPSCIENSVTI
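Hydroperoxide product was detected by ferrous iron/xylenol orange as the 573 to 405 nm absorbance ratio. Arachidonic acid at 40 uM (final) was turned over for 30 min at room temperature by 150 nM human 12hLO, pH 7.0 Hepes buffer, after 15 min compound preincubation.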
KB-3-1 cytotox: qHTS assay for MDR1-selective chemotherapeutics: Primary screen using the parental adenocarcinoma cell KB-3-1 | KB-3-1 viability, CellTiter-Glo ATP luminescence, 72 h | Potency, µM (series often up to 46.1 µM), actives largely listed as cytotoxic | AID 1347075, 2019 | 400,000 tested, 1.4% active; also: % is scaled to controls: 0 for no effect and ±100 for the full control effect; nearly all actives have a fitted effect of over 60% in size
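72 h, 37 °C compound treatment of KB-3-1 parental cells; CellTiter-Glo added, 10 min, luminescence read. Data corrected against DMSO-only plates and normalized before curve fitting.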
Starred values were filed as active, the others as inactive; i = inactive; ? = inconclusive; nt = no result given; [ ] = another dose, or the depositor's remark. Unless noted, calls follow the shape of the dose curve; as a rule, active = well fitted curve in the direction sought with a large enough effect; inconclusive = small, poorly fitted or top-dose-only effect, or another doubt; inactive = no such curve, though single readings can be large; an effect the other way counts as inactive or inconclusive. Potency is read from the fitted curve at half-maximal effect.

SMILES | MCF10A rereplic | PINK1 modulator | SW480 rereplic | KB-V1 cytotox | ALOX12 inh | KB-3-1 cytotox
Clc1ccc(CN2CCC(c3nc4ccc(Cl)cc4[nH]3)CC2)cc1 | ? | 0% | ? | 21µM* | ? | ?
O=C(NCCNc1ccncc1)Nc1ccccc1 | nt | nt | nt | nt | -28% | nt
C[C@H](CO)N1C[C@H](C)[C@@H](CN(C)Cc2ccccc2)Oc2c(NC(=O)Cc3ccccc3)cccc2C1=O | ? | -1% | -5% | ? | 13% | 23µM*
COC(=O)CCCNC(=O)Cn1ccc2cc(Br)ccc21 | nt | nt | nt | nt | -11% | nt
Cc1cc(C)nc(Nc2nc(-c3ccccc3)c3ccc(Cl)cc3n2)n1 | nt | nt | nt | nt | 28% | nt
O=C(c1cccc(N2C(=O)C3C4C=CC(C4)C3C2=O)c1)N1CCN(c2ccccc2)CC1 (stereo unspecified) | -2% | 0% | 0% | ? | 24% | i
Cc1ccc(C(=O)Nc2c(C(=O)NCc3ccco3)cnn2-c2ccccc2)cc1 | -1% | -1%[38.3 µM] | -4% | i | -2% | i
N=c1c(C(=O)NC2CCCCC2)cc2c(=O)n3ccccc3nc2n1CCc1ccccc1 | 2.6µM* | 1% | 2.3µM* | i | -24% | i
O=C(NCc1ccccc1)C1=C[C@H](c2csc3ccccc23)C[C@H](OCCCCO)O1 | ? | 0% | ? | 7.3µM* | 282% | ?
N#CC1=C(N)OC2=C(C(=O)CC(c3ccccc3)C2)C1c1cccnc1 (stereo unspecified) | 1% | -1% | -1% | i | -7% | i
CCCn1cnc2nc(CSc3ccccc3NC(=O)c3cccc(Cl)c3)cc(=O)n21 | nt | nt | nt | nt | 0% | nt
CC(C)COc1cccc(C(=O)NC(=S)Nc2cccc(NC(=O)c3ccccc3Cl)c2)c1 | 8% | 5% | -6% | i | 28µM* | i
CN(CCCC(=O)OC(C)(C)C)C(=O)/C=C/c1ccc(Cl)cc1 | nt | nt | nt | nt | -27% | nt
Cc1cccc(C(=O)NC(=S)Nc2ccc(N3CCOCC3)cc2)c1 | ? | -1% | -2% | 18µM* | 45µM* | i
C[C@@H](C1=C(CCN(C)C)Cc2ccccc21)c1ccccn1 | nt | nt | nt | nt | -4%[22.9 µM] | nt
Cc1ccc2nc(C)c3c(c2c1)N(c1ccc(F)cc1)CC3 | 18µM* | 0% | -8% | ? | ? | ?
N#Cc1ccc(CSc2nnc(-c3ccccc3)n2Cc2ccco2)cc1 | ? | -5%[38.3 µM] | -1% | 3.7µM* | 3% | i
CCN1CCN(c2ccc(NC(=O)COc3ccccc3Cl)cc2)CC1 | ? | 0% | -5% | i | 0% | i
CCOC(=O)c1c(C)[nH]c(-c2csc(C)n2)c1C | 2% | 3% | -2% | ? | -15% | i
CC(C)C(=O)/C(C#N)=C\c1ccc(OCc2ccccc2F)cc1 | nt | nt | nt | nt | 6% | nt
O=C(NC1=C(Nc2ccc(Cl)cc2)C(=O)c2ccccc2C1=O)c1ccccc1 | 3% | 7% | ? | 21µM* | -20% | 18µM*
CCC(C(=O)NCc1ccco1)N(C(=O)CNS(=O)(=O)c1ccccc1)C1CCCCC1 (stereo unspecified) | 4.1µM* | 6%[38.3 µM] | 7% | ? | -22% | i
COc1ccc(N2C(=O)CC(Sc3nnnn3-c3ccc(F)cc3)C2=O)cc1 (stereo unspecified) | ? | 0% | 10µM* | i | -1% | i
Cc1ccc(S(=O)(=O)NCC2CCC(C(=O)NCC(=O)N(C)Cc3ccccc3)CC2)cc1 (stereo unspecified) | nt | nt | nt | nt | -9% | nt
CCNC(=O)Nc1ccc2c(c1)c(=O)n(C)n2Cc1ccc(Cl)cc1 | nt | 1% | nt | i | 14µM* | i
SMILES | MCF10A rereplic | PINK1 modulator | SW480 rereplic | KB-V1 cytotox | ALOX12 inh | KB-3-1 cytotox
CCOC(=O)N1CCC2(CC1)C(C#N)=C(N)Oc1c2sc2nc(C)cc(C)c12 | 7.3µM* | -3%[38.3 µM] | ? | i | -29% | i
Cc1cc2c(n1-c1ccc(Br)cc1)CC(C)(C)CC2=O | 3% | -1% | 1% | 26µM* | 0% | i
COc1ccc2[nH]c3c(c2c1)CCNC31CCN(C(=O)C2CCN2C2CCCCC2)CC1 (stereo unspecified) | nt | nt | nt | nt | 31% | nt
c1ccc(OCc2nnc3sc(-c4ccccc4)nn23)cc1 | nt | nt | nt | nt | 8.9µM* | nt
Cc1ccc(-c2nc3ccc([N+](=O)[O-])cc3[nH]2)cc1 | 0% | 2% | -5% | i | ? | i
S=C(NC1CCCCC1)c1ccccc1 | nt | nt | nt | nt | 32µM* | nt
CCn1nc(NC(=O)CC(C)C)c2cc3ccc(C)cc3nc21 | ? | 4% | ? | i | -10% | i
COc1ccc(S(=O)(=O)N2CCOCC2)cc1NC(=O)COc1cccnc1[N+](=O)[O-] | 0.58µM* | -1% | -9% | i | 1% | i
CCn1c(C)c2c([n+]1CC)CC(C)(C)CC2=O | -1% | nt | 0% | i | 13µM* | i
O=C1NC(=Nc2ccc(O)cc2)S/C1=C\C=C\c1ccco1 | ? | 6% | ? | 2.3µM* | -23% | 3.3µM*
Cn1c(SCC(=O)Nc2ccc(C(=O)O)cc2)nnc1-c1ccc(Cl)cc1Cl | nt | nt | nt | nt | -26% | nt
COc1cccc2c(C)nc(Nc3nc(-c4ccccc4)cc(=O)[nH]3)nc12 | nt | nt | nt | nt | 0% | nt
COc1ccc(S(=O)(=O)N2CCC(C(=O)c3ccc4c(c3)OCCO4)CC2)cc1 | -6% | 8%[38.3 µM] | 2% | i | -5% | ?
O=C(NC1CCCCNC1=O)c1ccc2c(c1)OCCCO2 (stereo unspecified) | nt | nt | nt | nt | -19% | nt
COc1ccc(C(=O)OCc2ccc(C#N)cc2)c(O)c1 | nt | nt | nt | nt | 0% | nt
O=C(Cc1ccccc1)N1CCCC(c2nn(-c3ccc(Cl)cc3)c(=O)[nH]2)C1 (stereo unspecified) | nt | nt | nt | nt | 32µM* | nt
O=C(O)c1cccc(-c2ccc(/C=C3/SC(=Nc4ccccc4)N(Cc4cccnc4)C3=O)o2)c1 | 4% | -1% | -3% | i | ? | i
Cc1cccc(C2=NN(c3ccccc3)[C@H](CO)[C@H]2c2ccc(Cl)cc2)c1 | 2.3µM* | ? | 13µM* | ? | ? | ?
